Sm TGR block: blocks Schistosoma mansoni thioredoxin glutathione reductase; Q962Y6; purified TGR, DTNB reduction, TNB absorbance 405 nm; Potency, µM (highest dose often 114 µM), for inactives: at the highest dose activity change, negative = inhibition, most hits filed as inhibitors; 3% of 360,000 active; also: nearly all actives have a fitted effect of over 60% in size
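First, TGR (20 nM dispensed) and NADPH were mixed with compound. Second, a 15 min room-temperature incubation followed. Third, further NADPH and then DTNB were added to start the reaction. Finally, TNB absorbance was monitored kinetically.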
AmpC no deterg: AmpC beta-lactamase inhibition without detergent; P00811; AmpC nitrocefin hydrolysis, absorbance 480 nm, 0.0001% Triton; Potency, µM (highest dose often 57.1 µM), inactives show at the top dose activity change, negative = inhibition, most hits filed as inhibitors; 0.52% of 330,000 active; AID 485341;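 also: plate controls were no compound for no effect and no enzyme for full effect; nearly all actives have a fitted effect of over 20% in size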
Target sequence (P00811 whole entry, looked up): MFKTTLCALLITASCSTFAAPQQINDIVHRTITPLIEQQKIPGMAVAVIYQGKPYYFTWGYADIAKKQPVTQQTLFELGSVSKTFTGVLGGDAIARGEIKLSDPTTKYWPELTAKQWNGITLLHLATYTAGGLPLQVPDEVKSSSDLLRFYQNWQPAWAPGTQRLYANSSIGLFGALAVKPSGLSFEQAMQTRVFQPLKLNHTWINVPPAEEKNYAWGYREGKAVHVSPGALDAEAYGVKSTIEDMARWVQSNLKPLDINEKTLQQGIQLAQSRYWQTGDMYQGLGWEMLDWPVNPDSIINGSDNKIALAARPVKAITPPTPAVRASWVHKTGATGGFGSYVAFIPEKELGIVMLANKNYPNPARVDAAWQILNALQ
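AmpC (5.3 nM in the dispensed reagent) in 20 mM phosphate pH 7.0 with 0.01% (detergent screen) or 0.0001% Triton X-100 was preincubated with compounds for 15 min at room temperature. Nitrocefin was then added from an 800 uM solution, and hydrolysis was followed at 480 nm.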
FBPA Giardia inh: blocks Giardia fructose-bisphosphate aldolase activity; A8B2U2; purified Giardia FBPA; Potency, µM (series often up to 59.6 µM), for inactives: top-dose activity, negative = inhibition, actives largely listed as inhibitors; 0.71% of 290,000 active; AID 2451; also: nearly all actives have a fitted effect of over 55% in size
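Giardia FBPA (40 nM reagent) was preincubated 10 min at RT with compound (up to 57.5 uM final), then substrate plus GAPDH/TPI/NAD/arsenate coupling system with diaphorase/resazurin was added; resorufin fluorescence (525/598 nm) was read after 20 min.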
AmpC detergent: blocks E. coli AmpC beta-lactamase in detergent assay. P00811. AmpC hydrolysis of nitrocefin, absorbance 480 nm, 0.01% Triton. Potency, µM (top dose mostly 114 µM), without a hit: at the highest dose activity change, negative = inhibition, actives largely listed as inhibitors. 0.041% of 370,000 active. AID 485294;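 also: 0% = no-compound wells and -100% = no-enzyme wells; nearly all actives have a fitted effect of over 25% in size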
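20 mM phosphate pH 7.0 + 0.01% (detergent screen) or 0.0001% Triton X-100; 5.3 nM AmpC reagent; cpd preinc 15 min RT; nitrocefin (800 uM stock) to start; A480 q20 s × 4 min; Activity was normalised to no-enzyme and no-compound control wells.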
Starred values were filed as active, the others as inactive; [ ] = dose if it differs, or a comment. Compounds with a hit are over-represented: about 3.6% of the library has one in this group of screens. Calls follow the shape of the dose curve; as a rule, active = well fitted curve in the direction sought with a large enough effect; inconclusive = small, poorly fitted or top-dose-only effect, or another doubt; inactive = no such curve, though single readings can be large; an effect the other way counts as inactive or inconclusive. Unless noted, % is scaled to controls: 0 for no effect and ±100 for the full control effect; potency is read from the fitted curve at half-maximal effect.

NNC(=O)CNC(c1ccccc1)c1cc(Br)ccc1NC(=O)CCN1CCOCC1 (stereo not given) was read as Sm TGR block 18µM*, AmpC no deterg 123%, FBPA Giardia inh 1% and AmpC detergent 7%.
`Cn1nnnc1SCC1=C(C(=O)O)N2C(=O)[C@@H](NC(=O)[C@H](O)c3ccccc3)[C@H]2SC1` gave Sm TGR block -16%, AmpC no deterg -22%, FBPA Giardia inh inconclusive and AmpC detergent -9%.
For CC(=O)c1ccc(NC(=O)CC(c2cccs2)N2Cc3ccccc3C2=O)cc1 (stereo not given) the results were Sm TGR block 0% and AmpC detergent -3%.
N#Cc1c(SCC(=O)Nc2nc3ccc(Br)cc3s2)sc2c(O)cc(=O)[nH]c12 was read as Sm TGR block -25%, AmpC no deterg 25µM*, FBPA Giardia inh -6% and AmpC detergent 3%.
Screening COc1ccccc1/C=C/C(=O)c1c2c(c(C)[nH]c1=O)CCCC2 returned Sm TGR block 45µM*, AmpC no deterg -19%, FBPA Giardia inh -27% and AmpC detergent -7%.
COc1ccc(C(=O)Oc2cc(-c3ccc(OC)c(OC)c3)cc(=O)c3c(C)oc(C)c23)cc1 was read as Sm TGR block inconclusive and AmpC detergent 15%.
For COC1=CC(=O)C(C(=O)c2ccccc2)=CC1=O the results were FBPA Giardia inh 1.1µM*.
Screening COc1ccc(-c2[nH]ncc2C(=O)NCc2cccc(F)c2)cc1 returned Sm TGR block 8% and AmpC detergent 15%.
For CCOC(=O)/C(C)=C1\NC(C)(C)Cc2ccccc21 the results were Sm TGR block 2%, AmpC no deterg inconclusive, FBPA Giardia inh -20% and AmpC detergent 25µM*.
Screening CN1CCC(=O)N([C@H](CSc2ccccc2)c2ccccc2)CC1 returned Sm TGR block inconclusive, AmpC no deterg 20%, FBPA Giardia inh -1% and AmpC detergent -10%.
`O=c1[nH]c(NCCO)nnc1Cc1ccccc1` gave Sm TGR block -6%, AmpC no deterg -4%, FBPA Giardia inh -20% and AmpC detergent -7%.
Screening Cn1c(=O)c2cn3c(c2n(C)c1=O)C(c1ccccc1)CC(c1ccccc1)=N3 (stereo not given) returned Sm TGR block 13µM*, FBPA Giardia inh -13% and AmpC detergent 0%.
For CC1CCc2nc3ncn(CC(=O)Nc4cccc(C#N)c4)c(=O)c3cc2C1 (stereo not given) the results were Sm TGR block -4% and AmpC detergent 6%.
`CCc1ccc(-c2nc(CS(=O)CC(=O)O)c(C)o2)cc1` (stereo not given) gave Sm TGR block 0.35µM*, AmpC no deterg -16%, FBPA Giardia inh -15% and AmpC detergent -7%.
For NC[C@@H]1O[C@H](C23CC4CC(CC(C4)C2)C3)Cc2c1ccc(O)c2O the results were Sm TGR block 7.9µM*, AmpC no deterg -9%, FBPA Giardia inh inconclusive and AmpC detergent 7%.
For Cc1c(Cl)cnc(NC(=O)COC(=O)C(NC(=O)c2ccco2)C(C)C)c1Cl (stereo not given) the results were Sm TGR block 35µM*, AmpC no deterg -45%, FBPA Giardia inh -10% and AmpC detergent 0%.
O=C(c1ccco1)N(Cc1ccc(Cl)cc1)Cc1ccco1 was read as Sm TGR block -3%, AmpC no deterg 4% and AmpC detergent 2%.
For COc1ccc2cc(/C=C/C(=O)c3ccco3)c(Cl)nc2c1 the results were Sm TGR block 45µM*, AmpC no deterg -21%, FBPA Giardia inh 0% and AmpC detergent 1%.
Screening Cc1cc(C(=O)CN2C(=O)CN(C)C2=O)c(C)n1-c1cccc(S(=O)(=O)N2CCOCC2)c1 returned Sm TGR block 2%, AmpC no deterg 90%, FBPA Giardia inh 3% and AmpC detergent 2%.
`CCC1S/C(=N/N=C/c2ccco2)N(c2ccc(F)cc2)C1=O` (stereo not given) gave Sm TGR block -2%, AmpC no deterg -13%, FBPA Giardia inh 3% and AmpC detergent inconclusive.
Screening O=C(O)CCc1ccc(-c2cccs2)n1CC1CCCO1 (stereo not given) returned Sm TGR block 8.9µM*, AmpC no deterg -16%, FBPA Giardia inh 8% and AmpC detergent -6%.
For C=CCN1C(=O)NC(=O)/C(=C/c2cc3c4c(c2)CCCN4CCC3)C1=O the results were Sm TGR block 8.9µM*, AmpC no deterg 13%, FBPA Giardia inh -23% and AmpC detergent -13%.
`Cc1ccc(C2(c3ccccc3)NC(=O)N(CC(=O)NC3(C#N)CCCC3)C2=O)cc1C` (stereo not given) gave Sm TGR block -11%, AmpC no deterg -1% and AmpC detergent 4%.
For O=S(=O)(CCSc1ccccn1)c1nc2ccccc2s1 the results were Sm TGR block 0.79µM*, AmpC no deterg -22%, FBPA Giardia inh -4% and AmpC detergent 3%.
Screening C[C@H](CO)N1C[C@H](C)[C@@H](CN(C)S(=O)(=O)c2ccccc2)Oc2ccc(NC(=O)NC3CCCCC3)cc2C1=O returned AmpC no deterg 181%.
For O=c1cc(-c2ccccc2O)oc2cc(O)ccc12 the results were FBPA Giardia inh -1%.
Screening Cc1ccc(SCC(=O)OCC(=O)NC2CCCCCCC2)cc1 returned Sm TGR block -1%, AmpC no deterg 18% and AmpC detergent -18%.
Screening Nc1ccc2c(c1)C/C(=C/c1ccco1)C2=O returned Sm TGR block 16µM*, AmpC no deterg -32%, FBPA Giardia inh -21% and AmpC detergent -8%.
Screening O=C(c1ccc2nc(-c3ccco3)c(-c3ccco3)nc2c1)N1CCC2(CC1)OCCO2 returned Sm TGR block 1.6µM*, AmpC no deterg 72%, FBPA Giardia inh 7.1µM* and AmpC detergent -3%.
COc1ccccc1N(C(=O)c1cncc(Br)c1)c1nc(-c2ccc(C)cc2)cs1 was read as Sm TGR block -6%, AmpC no deterg -12%, FBPA Giardia inh -6% and AmpC detergent -9%.
Screening Cc1ccc(C)c(N2CCN(C(=O)CCS(=O)(=O)c3cccc4nonc34)CC2)c1 returned Sm TGR block 35µM*, AmpC no deterg 58%, FBPA Giardia inh -16% and AmpC detergent -8%.
`O=CNn1cnc2c(oc3nc(-c4ccccc4)cc(-c4ccco4)c32)c1=O` gave Sm TGR block 40µM*, AmpC no deterg 3%, FBPA Giardia inh inconclusive and AmpC detergent -2%.
For COc1ccc(Br)cc1/C=N/n1nnnc1N the results were Sm TGR block 29%, AmpC no deterg -20%, FBPA Giardia inh -8% and AmpC detergent 1%.

From PubChem BioAssay
